Data on 40 compounds can be found in PubChem BioAssay (Tox21).

“And” between values parts separate entries of the source, which are not always exact repeats. Identical values can stand only once. Inconclusive results are not listed. Unmarked numbers belong to inactive results. The source made the active and inactive calls. Calls come from the whole dose curve; as a rule, active = well fitted cell-killing curve with a large enough effect in the repeat runs; inconclusive = weak or mixed curves; inactive = flat fitted curve, though single readings scatter.
% is set by controls: 0 for no effect and ±100 for the full control effect; potency is the fitted concentration of half-maximal effect.

The nature of the test: qHTS RealTime-Glo MT Cell Viability Assay in HepG2 cells - 32 hour (AID 1224877). Note: nearly all actives have a fitted effect of over 55% in size. The conditions noted are these: RealTime-Glo luminescence; series mostly up to 76.8 µM; activity change, negative = cytotoxic: at the top concentration. The text has this:
U.S. Tox21 Program National Center for Advancing Translational Sciences [NCATS] NIH Chemical Genomics Center [NCGC] U.S. Environmental Protection Agency [EPA] National Institutes of Environmental Health Sciences [NIEHS] National Toxicology Program [NTP] U.S. Food and Drug Administration [FDA] Tox21 Assay Overview: Measure of cell viability is critical in the cell-base assay. Analysis of cell viability is necessary for the characterization of cell responses to cytotoxic drugs and environmental stress. A RealTime-Glo MT Cell Viability Assay to monitor cell viability in real time of continues cell culture during 40 hours of compound treatment was used to screen Tox21 10K library compounds in HepG2 cells. The RealTime-Glo MT Cell Viability Assay is a nonlytic, homogeneous, bioluminescent method to measure cell viability in real time using a simple, plate-based method. The assay involves adding NanoLuc luciferase and a cell-permeant prosubstrate to cells in culture. Viable cells reduce the proprietary prosubstrate to generate a substrate for NanoLuc luciferase. This substrate diffuses from cells into the surrounding culture medium, where it is rapidly used by the NanoLuc Enzyme to produce a luminescent signal. The signal correlates with the number of viable cells, making the assay well suited for cytotoxicity studies.
Tox21 Assay Protocol Summary: The mixture of HepG2 cell suspension and reagents were dispensed at 600cells/6 ul/well in 1536-well tissue culture treated black solid bottom plates using a Multidrop dispenser. After the assay plates were incubated at a 37 C/5% CO2 incubator for 5 hours, 23 nL of compounds dissolved in DMSO, positive and negative controls was transferred to the assay plate by a pintool work station. The plates were incubated at 37 C for 40 hours. The luminescence intensity were measured at 0h, 8h, 16h, 24h, 32h and 40h time points using ViewLux plate reader during compound treatment.
Background: qHTS replaces the single test concentration by a dilution series.
With `O=CC1CC1`, the “activity change, negative = cytotoxic” value is 2.38%.
Consider `C/C=C/C(=O)C1=C(C)CCCC1(C)C`, for which the “activity change, negative = cytotoxic” value is -7.24%.
The same measure, in the same setting: the result for `CC(CN(C)C)CN1c2ccccc2CCc2ccccc21` (stereo not given) reads -13.2% [at 35.3 µM]; that for `C=CC/C=C/C/C=C/C/C=C/C`, 4.52%; that for `CNC(=S)NN`, -9.87%.
On the same count and under the same terms, the result for `COC(=O)CC#N` reads -1.15%.
Take `C=CCCCCCCC=C`: the “activity change, negative = cytotoxic” value was -0.0863%.
On the same count and under the same terms, the figure for `CCC1CCCCC1` is 7.18%.
For the compound `CCN(CC)CCSC(=O)C(c1ccccc1)c1ccccc1`, the “activity change, negative = cytotoxic” value was -6.86% [at 35.3 µM].
Still for that read-out and setting: the result for `CCCCOCC` reads -1.37%.
As to `CCCC(=O)OCC(COC(=O)CCC)OC(=O)CCC`, the “activity change, negative = cytotoxic” value was -1.04%.
Regarding `CCc1cccc(CC)c1NC(=O)C(=O)O`, the “activity change, negative = cytotoxic” value was 3.59%.
As to `COC(=O)NCCC[Si](OC)(OC)OC`, the “activity change, negative = cytotoxic” value is -14.2%.
The same measure, in the same setting: the result for `CCCCCCCC/C=C\CCCCCCCC(=O)OCCOC(=O)CCCCCCC/C=C\CCCCCCCC` reads -3.17%.
`CSc1ccc2c(c1)N(CCC1CCCCN1C)c1ccccc1S2` (stereo not given): the Potency is 43.5 µM (active) and 26.8 µM (active).
As to `CCOC(=O)N1CCC(=C2c3ccc(Cl)cc3CCc3cccnc32)CC1`, the “activity change, negative = cytotoxic” value was -11.7% [at 35.3 µM].
Turning to `C=C(C)CCCC`, the “activity change, negative = cytotoxic” value is 0.0948%.
The same measure, in the same setting: the figure for `COc1ccc(-n2nc(CCC(=O)N(C)O)cc2-c2ccc(Cl)cc2)cc1` is -18% [at 35.3 µM].
For `CCCCCCCCCCCCOC(=O)c1cc(O)c(O)c(O)c1`, the Potency was 54.7 µM (active) and 49 µM (active).
With `COC(=O)CC(C)CCC=C(C)C` (stereo not given), the “activity change, negative = cytotoxic” value was -3.6%.
Turning to `Cn1cnc2ncnc(N)c21`, the “activity change, negative = cytotoxic” value was -0.0153% [at 35.3 µM].
Consider `c1ccc(Nc2cccc3ccccc23)cc1`, for which the Potency result was “inactive”.
For the compound `CCCCCCCC/C=C\CCCCCCCC(=O)N(C)CC(=O)O`, the “activity change, negative = cytotoxic” value is -8.96%.
The same measure, in the same setting: the result for `CCC1(c2cnc[nH]2)Cc2ccccc2C1` reads 0.914% [at 35.3 µM]; that for `CC(C)(C)CC(C)(C)c1ccccc1O`, -3.25%.
In the case of `CCN(CC)CCCN(c1ccccc1)C1Cc2ccccc2C1`, the “activity change, negative = cytotoxic” value is -23.4% [at 35.3 µM].
Same read-out and setting: the result for `CCC(C)C(=O)OC` (stereo not given) reads 13.1%.
For the compound `CCCCCCCC(=O)OCC`, the “activity change, negative = cytotoxic” value was 10%.
Still for that read-out and setting: the figure for `CCCCCCCCCC(=O)N(C)C` is -0.533%; for `CCC(=O)CC(C)CC` (stereo not given) it is -0.929% [at 0.29 µM]; for `O=Nc1ccc(NO)cc1` it is 0.263%.
As for `C[C@@]12C(=O)OC(=O)[C@]1(C)C1CCC2O1`, the Potency is 1.51 µM (active).
Take `C[C@@H]1CC[C@H]2C(C)(C)[C@H]3C[C@@]12CC[C@@]3(C)O`: the “activity change, negative = cytotoxic” value was 0.817%.
Same read-out and setting: the result for `CCc1c(C(=O)O)c(=O)cnn1-c1ccc(Cl)cc1` reads -0.947%; that for `O=S(=O)(O)c1cc(S(=O)(=O)O)c2ccc3c(S(=O)(=O)O)cc(S(=O)(=O)O)c4ccc1c2c43`, 5.28% [at 15.8 µM]; that for `CCCCCCCCCCCCCCCC`, 1.03%.
For `CCCCCCCCCCCCCC[n+]1ccccc1`, the Potency is 12.3 µM (active).
As for `CC1(C)C(=O)N(CO)C(=O)N1CO`, the “activity change, negative = cytotoxic” value was -0.778%.
Same read-out and setting: the figure for `CC(=O)Oc1ccc(C2(c3ccc(OC(C)=O)cc3)C(=O)Nc3ccccc32)cc1` is -4.29% [at 35.3 µM]; for `CCc1cccc(CC)c1N(COC)C(=O)CS(=O)(=O)O` it is -1.21%.
